From PubChem BioAssay (NCATS)
“And” between values parts separate entries of the source, which are not always exact repeats. Identical values can stand only once. Records with an inconclusive call do not appear. Where a call stands in place of a potency, no number is given. The source made the active and inactive calls. Unless noted, calls follow the shape of the dose curve; as a rule, active = well fitted curve in the direction sought with a large enough effect; inconclusive = small, poorly fitted or top-dose-only effect, or another doubt; inactive = no such curve, though single readings can be large; an effect the other way counts as inactive or inconclusive.

Legend:
[1] = target: Cytochrome P450 3A4 (Homo sapiens) (UniProt P08684); assay: qHTS Assay for Inhibitors and Substrates of Cytochrome P450 3A4 (AID 884); also: potency is read from the fitted curve at half-maximal effect; nearly all actives have a fitted effect of over 50% in size
How it was run: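 Luminescent readout of luciferin produced by CYP3A4 (20 nM) dealkylation of Luciferin-PPXE, 25 uM (its KM). NADPH-driven reaction ran 60 min at RT after 10 min compound preincubation; data scaled to 57 uM ketoconazole as 100% inhibition.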

[2] = target: Cytochrome P450 3A4 (Homo sapiens) (UniProt P08684); assay: qHTS Assay for Activators of Cytochrome P450 3A4 (AID 885); also: nearly all actives have a fitted effect of over 65% in size
How it was run: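 Luminescent readout of luciferin formed from 25 uM Luciferin-PPXE (KM level) by 20 nM CYP3A4 in 200 mM KPO4, with 60 min NADPH-driven reaction at room temperature after 10 min compound exposure. Ketoconazole (57 uM) defined 100% inhibition.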

[3] = system: Zika virus NS2B-NS3 protease; assay: Primary screen GU AMC qHTS for Zika virus inhibitors (AID 1347154); also: nearly all actives have a fitted effect of over 70% in size
How it was run: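 Unlinked Zika NS2B hydrophilic domain–NS3 protease complex at 25 nM in 10 mM Tris-HCl pH 8.0, 0.01% Tween 20, with an AMC peptide substrate. Fluorescence change (340/450 nm) over 15 min at room temperature, normalized to controls, fitted to 4-parameter Hill.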

[4] = Counterscreen qHTS for small molecule stabilizers of the endoplasmic reticulum resident proteome: GLuc-NoTag assay (AID 1508627)
How it was run: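 Counterscreen line: SH-SY5Y-GLuc-NoTag. Seed, 5 h; compound, 19 h; thapsigargin 100 nM, 4 h; 37C/5% CO2. Readout: secreted GLuc luminescence, coelenterazine 0.07x final, no lysis.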

[5] = Confirmatory qHTS for small molecule stabilizers of the endoplasmic reticulum resident proteome: Secreted ER Calcium Modulated Protein (SERCaMP) assay (AID 1508628); also: potency is read from the fitted curve at half-maximal effect; nearly all actives have a fitted effect of over 40% in size
How it was run: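 Reporter secretion upon ER calcium depletion (100 nM thapsigargin, 4 h, 37C) is measured as medium luminescence with coelenterazine, after 16 h compound pretreatment of SH-SY5Y-GLuc-SERCaMP cells; primary at three concentrations up to 38.3 uM, follow-up at 11 (up to 76.6 uM).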

[6] = target: Cytochrome P450 1A2 (Homo sapiens) (UniProt P05177); assay: p450-cyp1a2 (AID 410; calls by dose curve; also: potency is read from the fitted curve at half-maximal effect)
How it was run: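 O-Demethylation of luciferin 6' methyl ether by human CYP1A2 is monitored as luciferase luminescence. Substrate sits at Km (100uM); enzyme is 20nM. Values are scaled to 57 uM furafylline as maximal inhibition.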

[7] = target: Glucocorticoid receptor (Homo sapiens) (UniProt P04150); assay: GR-GFP Redistribution (AID 450;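 active = compounds whose dose series gives a full or clear partial fitted curve of increased nuclear translocation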; also: potency is read from the fitted curve at half-maximal effect); details: U2OS GR-GFP nuclear translocation, laser cytometry, 2 h
[8] = target: Glucocorticoid receptor (Homo sapiens) (UniProt P04150); assay: GR-EFC Redistribution (AID 451; calls by dose curve; also: potency is read from the fitted curve at half-maximal effect); details: CHO-K1 GR-EFC translocation, beta-gal luminescence, 2 h
How it was run: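 CHO-K1 cells expressing nuclear EA and GR-ED fragments of b-gal; compounds titrated up to 46 uM final, 2 h at 37 C. GR nuclear translocation read as complemented b-gal luminescence after 1 h RT detection.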

[9] = target: Mitogen-activated protein kinase 10 (Mus musculus) (UniProt Q61831); assay: JNK3 AlphaScreen Assay (AID 530; active = well fitted curve in either direction with a large enough effect, not every such curve was filed as active;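 also: kinase came from lysate of stimulated human HepG2 cells; signal reports phosphorylation of biotinylated GST-cJun 1-79 at Ser73 with 10 µM ATP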)
How it was run: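 Activity was read by AlphaScreen after JNK3-containing HepG2 lysate (cytokine pre-activated) phosphorylated biotinylated GST-cJun with 10 uM ATP at room temperature. Phospho-Ser73 cJun antibody with Protein-A acceptor beads provided detection.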

[10] = target: 3',5'-cyclic-AMP phosphodiesterase 4B (Homo sapiens) (UniProt Q07343); assay: qHTS Assay for Inhibitors of PDE-IV (AID 607; active = well fitted activation curve with a large enough effect in the main read-out, with a control signal flat, not every such curve was filed as active)
How it was run: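 Cell-based read-out of cAMP via a modified cyclic nucleotide-gated channel and membrane potential dye (535/590 nm) in HEK293 cells expressing PDE4 endogenously. Compounds tested up to 22.9 uM final; 100 uM RO 20-1724 reference.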

[11] = Confirmation and Secondary Assay for Modulators of Hemoglobin Beta Chain Splicing at IVS2 654 locus (AID 910);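 also: HeLa cells stably carrying EGFP split by mutant beta-globin IVS2-654 intron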
How it was run: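 HeLa cells stably expressing EGFP interrupted by β-globin IVS2-654 intron, seeded overnight in Opti-MEM/2% FCS, then treated 2 days at 37 °C. Restored splicing read as total peak GFP intensity per well by laser scanning cytometry (488 nm excitation, 500–520 nm emission); 500 nM antisense PNA as control.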

[12] = Confirmation and Secondary Assay for Modulators of Hemoglobin Beta Chain Splicing at IVS2 705 locus (AID 930);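 also: HeLa cells stably expressing the EGFP-705 splicing reporter; GFP fluorescence per well restored by corrected splicing of the IVS2-705 intron in EGFP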
How it was run: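 First, HeLa EGFP-705 cells are seeded at 500/well in Optimem with 2% FCS and left overnight. Next, compound or DMSO is added for 2 days. Finally wells are laser-scanned and total peak GFP intensity scored.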

[13] = qHTS Assay for Lipid Storage Modulators (AID 1519; calls by dose curve); details: Drosophila S3 cells, BODIPY lipid droplet/cell ratio, laser cytometry, cells loaded with oleic acid; for activity change, negative = inhibition: at 57.5 µM (top of the series)
How it was run: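 Cells seeded at 5,000 per well were treated with compounds over a concentration series and loaded with oleic acid (400 uM, as added). Lipid droplet fluorescence (488 nm excitation, 500-530 nm channel) was read by laser-scanning cytometry and normalized to 20 uM Triacsin C.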

[14] = target: Ubiquitin carboxyl-terminal hydrolase 1 (Homo sapiens) (UniProt O94782); assay: Inhibitors of USP1/UAF1: Pilot qHTS (AID 504865);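 also: rhodamine fluorescence freed from ubiquitin-rhodamine substrate followed over time; top concentration of the series differs between compounds; nearly all actives have a fitted effect of over 35% in size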
How it was run: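 Enzyme-free wells gave the negative control, while test wells held 1nM USP1/UAF1 preincubated with compound for 15 min at room temperature. Ub-Rho at 150nM final started the reaction, and fluorescence at 480/540 nm was recorded kinetically.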

[15] = target: DNA dC->dU-editing enzyme APOBEC-3G (Homo sapiens) (UniProt Q9HC16); assay: qHTS for inhibitors of Vif-A3G interactions: Validation (AID 588379)
How it was run: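 Yellow fluorescence (Ex 488, Em 500-530) of Vif-coexpressing HeLa A3G-eYFP cells, scanned by Acumen cytometer, reports blocked A3G degradation. Cells plated at 700/well overnight at 37 deg C before compound addition, then a further overnight compound incubation at 37 deg C.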

[16] = Cell Viability qHTS for small molecule stabilizers of the endoplasmic reticulum resident proteome (AID 1508629); details: cell viability counter-screen, 100 nM thapsigargin for final 4 h;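 also: human SH-SY5Y neuroblastoma cells carrying the GLuc-SERCaMP reporter; compound exposure about 46 h in total before the viability read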
[17] = target: Cytochrome P450 2D6 (Homo sapiens) (UniProt P10635); assay: qHTS Assay for Inhibitors and Substrates of Cytochrome P450 2D6 (AID 891); also: potency is read from the fitted curve at half-maximal effect; nearly all actives have a fitted effect of over 60% in size
How it was run: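 Luminescent read-out of luciferin formed by 5 nM human CYP2D6 demethylating 30 uM Luciferin-ME EGE (Km level) over 60 min at room temperature after NADPH regeneration addition. Data normalized to full inhibition by 1.43 uM quinidine.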

[18] = measured here: cell count channel max response
[19] = measured here: lipid channel max response

Chain of DNA dC->dU-editing enzyme APOBEC-3G (Homo sapiens) (Q9HC16 whole entry, looked up): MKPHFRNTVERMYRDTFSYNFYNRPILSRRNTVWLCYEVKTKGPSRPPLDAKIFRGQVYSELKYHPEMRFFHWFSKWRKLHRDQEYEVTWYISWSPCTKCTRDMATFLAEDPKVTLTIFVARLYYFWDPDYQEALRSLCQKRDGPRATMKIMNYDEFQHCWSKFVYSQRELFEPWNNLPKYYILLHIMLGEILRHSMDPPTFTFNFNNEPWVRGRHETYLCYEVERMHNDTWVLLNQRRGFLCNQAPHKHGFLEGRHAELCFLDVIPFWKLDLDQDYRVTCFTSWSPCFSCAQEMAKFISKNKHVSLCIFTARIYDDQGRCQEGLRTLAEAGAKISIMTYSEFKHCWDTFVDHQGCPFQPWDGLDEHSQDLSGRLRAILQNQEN
Chain of Glucocorticoid receptor (Homo sapiens) (P04150 whole entry, looked up, the tested form may be a part): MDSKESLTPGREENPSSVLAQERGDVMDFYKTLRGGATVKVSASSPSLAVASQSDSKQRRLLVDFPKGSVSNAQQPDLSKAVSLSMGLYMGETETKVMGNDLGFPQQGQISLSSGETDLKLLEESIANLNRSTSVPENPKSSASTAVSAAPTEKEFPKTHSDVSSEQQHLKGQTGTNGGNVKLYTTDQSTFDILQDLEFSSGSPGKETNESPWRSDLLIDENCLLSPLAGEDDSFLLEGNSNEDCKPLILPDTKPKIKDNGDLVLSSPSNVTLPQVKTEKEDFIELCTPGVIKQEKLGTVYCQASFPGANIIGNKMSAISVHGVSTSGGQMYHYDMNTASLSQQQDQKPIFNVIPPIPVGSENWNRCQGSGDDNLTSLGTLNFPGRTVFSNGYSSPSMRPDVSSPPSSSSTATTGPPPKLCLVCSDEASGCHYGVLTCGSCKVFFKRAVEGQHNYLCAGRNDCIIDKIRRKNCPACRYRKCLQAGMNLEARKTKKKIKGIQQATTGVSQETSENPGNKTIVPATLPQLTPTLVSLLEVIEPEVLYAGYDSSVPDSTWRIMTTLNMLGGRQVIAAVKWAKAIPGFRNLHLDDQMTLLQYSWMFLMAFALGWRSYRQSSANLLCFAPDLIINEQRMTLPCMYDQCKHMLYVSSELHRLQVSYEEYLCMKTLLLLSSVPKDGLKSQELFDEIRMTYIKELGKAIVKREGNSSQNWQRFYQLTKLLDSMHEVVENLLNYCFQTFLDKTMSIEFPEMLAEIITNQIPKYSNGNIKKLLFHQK
Chain of Cytochrome P450 3A4 (Homo sapiens) (P08684 whole entry, looked up): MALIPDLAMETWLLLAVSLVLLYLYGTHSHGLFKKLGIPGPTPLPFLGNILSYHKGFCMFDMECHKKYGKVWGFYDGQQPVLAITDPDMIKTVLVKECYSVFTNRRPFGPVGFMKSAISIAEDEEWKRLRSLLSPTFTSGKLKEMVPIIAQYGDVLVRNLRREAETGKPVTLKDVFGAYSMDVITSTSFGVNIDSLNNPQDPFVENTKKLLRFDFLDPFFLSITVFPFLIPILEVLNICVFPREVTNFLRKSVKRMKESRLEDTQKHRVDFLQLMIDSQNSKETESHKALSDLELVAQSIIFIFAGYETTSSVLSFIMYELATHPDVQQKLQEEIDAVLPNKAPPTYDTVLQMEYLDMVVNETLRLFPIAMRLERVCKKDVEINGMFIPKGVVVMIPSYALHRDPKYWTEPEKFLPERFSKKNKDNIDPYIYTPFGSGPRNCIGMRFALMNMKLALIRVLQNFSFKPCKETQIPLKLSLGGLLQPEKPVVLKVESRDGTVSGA
Chain of Cytochrome P450 1A2 (Homo sapiens) (P05177 whole entry, looked up): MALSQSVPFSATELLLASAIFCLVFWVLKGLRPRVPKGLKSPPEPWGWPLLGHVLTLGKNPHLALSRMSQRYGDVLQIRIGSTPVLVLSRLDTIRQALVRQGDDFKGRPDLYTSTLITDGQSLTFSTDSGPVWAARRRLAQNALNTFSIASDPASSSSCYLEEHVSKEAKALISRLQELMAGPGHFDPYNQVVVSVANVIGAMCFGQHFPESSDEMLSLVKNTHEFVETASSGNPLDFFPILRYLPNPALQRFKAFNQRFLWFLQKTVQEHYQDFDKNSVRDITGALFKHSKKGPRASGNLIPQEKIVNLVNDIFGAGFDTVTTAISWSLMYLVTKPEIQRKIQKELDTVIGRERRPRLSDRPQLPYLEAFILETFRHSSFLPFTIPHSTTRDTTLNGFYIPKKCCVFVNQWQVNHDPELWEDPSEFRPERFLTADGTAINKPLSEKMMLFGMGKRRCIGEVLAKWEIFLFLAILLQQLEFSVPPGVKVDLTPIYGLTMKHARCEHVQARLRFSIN
Chain of 3',5'-cyclic-AMP phosphodiesterase 4B (Homo sapiens) (Q07343 whole entry, looked up): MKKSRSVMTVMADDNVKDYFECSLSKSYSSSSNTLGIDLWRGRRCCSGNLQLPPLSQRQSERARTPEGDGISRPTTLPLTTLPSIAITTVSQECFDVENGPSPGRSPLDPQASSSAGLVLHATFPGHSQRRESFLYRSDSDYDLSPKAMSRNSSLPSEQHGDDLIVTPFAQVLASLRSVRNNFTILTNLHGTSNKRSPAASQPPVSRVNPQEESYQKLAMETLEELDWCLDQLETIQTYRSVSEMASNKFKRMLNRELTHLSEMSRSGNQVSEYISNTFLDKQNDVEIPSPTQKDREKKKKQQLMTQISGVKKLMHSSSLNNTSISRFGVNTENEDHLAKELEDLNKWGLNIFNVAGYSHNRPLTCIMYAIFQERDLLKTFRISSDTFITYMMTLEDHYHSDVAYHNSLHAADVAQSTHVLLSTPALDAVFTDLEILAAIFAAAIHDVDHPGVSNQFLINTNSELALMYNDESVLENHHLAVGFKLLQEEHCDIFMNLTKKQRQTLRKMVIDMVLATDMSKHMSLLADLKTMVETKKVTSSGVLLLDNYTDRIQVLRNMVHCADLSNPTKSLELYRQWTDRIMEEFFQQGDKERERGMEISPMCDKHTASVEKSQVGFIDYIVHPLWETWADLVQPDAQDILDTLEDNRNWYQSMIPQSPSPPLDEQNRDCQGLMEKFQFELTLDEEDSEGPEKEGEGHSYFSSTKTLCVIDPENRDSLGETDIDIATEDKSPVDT
Chain of Ubiquitin carboxyl-terminal hydrolase 1 (Homo sapiens) (O94782 whole entry, looked up): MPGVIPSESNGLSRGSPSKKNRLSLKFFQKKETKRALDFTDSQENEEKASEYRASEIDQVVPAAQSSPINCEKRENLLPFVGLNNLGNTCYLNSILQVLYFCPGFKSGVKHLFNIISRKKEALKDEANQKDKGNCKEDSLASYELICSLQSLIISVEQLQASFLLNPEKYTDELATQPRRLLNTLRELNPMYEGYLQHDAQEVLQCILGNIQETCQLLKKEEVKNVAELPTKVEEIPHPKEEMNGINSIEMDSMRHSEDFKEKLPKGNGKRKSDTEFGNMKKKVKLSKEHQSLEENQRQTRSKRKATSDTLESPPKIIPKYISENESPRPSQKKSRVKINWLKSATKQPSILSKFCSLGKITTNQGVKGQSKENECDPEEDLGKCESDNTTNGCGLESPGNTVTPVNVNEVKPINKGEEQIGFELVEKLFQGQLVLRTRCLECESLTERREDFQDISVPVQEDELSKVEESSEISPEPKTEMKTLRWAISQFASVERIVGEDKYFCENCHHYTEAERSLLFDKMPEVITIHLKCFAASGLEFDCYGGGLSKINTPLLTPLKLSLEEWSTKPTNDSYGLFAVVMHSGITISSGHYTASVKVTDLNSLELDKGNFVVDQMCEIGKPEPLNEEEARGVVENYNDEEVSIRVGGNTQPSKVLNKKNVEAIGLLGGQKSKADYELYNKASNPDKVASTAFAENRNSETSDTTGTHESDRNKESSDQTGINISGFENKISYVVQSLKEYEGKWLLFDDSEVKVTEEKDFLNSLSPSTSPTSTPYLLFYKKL
Chain of Cytochrome P450 2D6 (Homo sapiens) (P10635 whole entry, looked up): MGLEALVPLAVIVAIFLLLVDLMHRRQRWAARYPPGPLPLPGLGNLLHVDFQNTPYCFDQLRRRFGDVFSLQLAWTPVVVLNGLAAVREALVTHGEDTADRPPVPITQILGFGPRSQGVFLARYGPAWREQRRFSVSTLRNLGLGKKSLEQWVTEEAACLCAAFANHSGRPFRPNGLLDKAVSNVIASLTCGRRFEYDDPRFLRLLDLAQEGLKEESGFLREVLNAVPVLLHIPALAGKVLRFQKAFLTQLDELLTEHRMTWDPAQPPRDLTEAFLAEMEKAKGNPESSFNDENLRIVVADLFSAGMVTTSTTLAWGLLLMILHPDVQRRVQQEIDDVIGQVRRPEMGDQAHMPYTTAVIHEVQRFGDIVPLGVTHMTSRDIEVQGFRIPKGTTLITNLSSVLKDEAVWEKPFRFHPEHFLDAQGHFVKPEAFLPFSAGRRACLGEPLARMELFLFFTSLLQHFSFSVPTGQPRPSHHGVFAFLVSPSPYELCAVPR

SMILES | Potency [1] | Potency [2] | Potency [3] | Potency [4] | Potency [5] | Potency [6] | Potency [7] | Potency [8] | Potency [9] | Potency [10] | outcome [11] | outcome [12] | activity change, negative = inhibition [13] | max response [13, 18] | max response [13, 19] | Potency [14] | Potency [15] | max response [16] | Potency [17]
CCOC(=O)NC[C@H](Cc1ccc(OCCc2nc(-c3ccccc3)oc2C)cc1)N/C(C)=C\C(=O)c1ccc(C(F)(F)F)cc1 | 0.794 µM (active) | inactive | inactive | inactive | 31.6 µM (active) | – | – | – | – | – | – | – | – | – | – | – | – | – | –
NCCOB(c1ccccc1)c1ccccc1 | – | inactive | inactive | inactive | – | 15.8 µM (active) | > 46 µM (inactive) | > 46 µM (inactive) | inactive | inactive | inactive | inactive | -7.96% (inactive) and -2.88% (inactive) | -4.57% and 13.6% | -11.1% and 11.6% | inactive | inactive | 2.88% (inactive) | –
COc1ccc(Cl)cc1N=Nc1ncc[nH]1 | – | inactive | inactive | inactive | 35.5 µM (active) | 0.631 µM (active) | > 46 µM (inactive) | > 46 µM (inactive) | inactive | – | – | – | – | – | – | – | inactive | – | 2.51 µM (active)
COc1ccc2c3c1O[C@H]1C[C@H](O)C=C[C@@]31CCN(C)C2 | – | – | inactive | inactive | – | – | > 46 µM (inactive) | > 46 µM (inactive) | inactive | inactive | – | – | 3.95% (inactive) | 9.55% | 14.8% | – | inactive | – | –
